In PubChem BioAssay (NCI):
This is part of a sample that, as a whole, favours compounds with a hit. Of some 83,000 tested, about 20% had one in any assay.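 Plates (96-well) were seeded with cells, treated with compound at one concentration, and incubated for 48 hours before percent growth was determined.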 A number with no mark means an inactive call. Activity calls are given as the source filed them. The calls were made as follows: active = growth percent below 10; inactive = the rest.

What was measured:
Test in all cases: NCI-60 one-dose screen, 48 h (100 = growth as untreated, 0 = no growth, -100 = all killed)
[1] = system: BT-549 breast; conditions: 10 µM unless noted
[2] = system: MDA-MB-435 melanoma; conditions: 10 µM unless noted
[3] = system: SW-620 colon; conditions: 10 µM unless noted
[4] = system: MCF7 breast; conditions: 10 µM
[5] = system: HCT-116 colon; conditions: 10 µM unless noted
[6] = system: HCC-2998 colon; conditions: 10 µM unless noted
[7] = system: KM12 colon; conditions: 10 µM unless noted

SMILES | growth [1] | growth [2] | growth [3] | growth [4] | growth [5] | growth [6] | growth [7] [%]
C[n+]1c2ccccc2nc2ccc(NCCO)cc21 | 105% | 98.4% | 96.6% | 84.8% | 94.2% | 116% | 
COc1ccc(/C=C/C(=O)c2ccc(Nc3nc(NCCO)nc(Nc4ccc(Cl)cc4)n3)cc2)cc1 | 61.3% | 65.4% | 91.1% | 12.9% | 19.8% | 57.2% | 
Cc1ccc2[nH]c(=O)cc(-n3nncc3Cn3c4ccccc4c4ccccc43)c2c1 | 96.6% | 100% | 97.9% | 99.5% | 97.8% | 101% | 
COc1ccccc1C1=C(Br)C(=O)c2nc(C)ccc2C1=O | 90.4% | 104% | 87.9% | 90.8% | 92.1% | 102% | 
O=C1/C(=C/c2ccc(O)cc2)COc2ccc(O)cc21 | 106% | 94.8% | 87.2% | 51.6% | 86.1% | 108% | 
Cc1ccc(Cc2cnc(NC(=O)CN3C(=O)/C(=C\c4ccccc4)SC3=S)s2)cc1 | 117% | 107% | 107% | 95.8% | 103% | 105% | 
O=c1c2cccc(F)c2sc2c(N3CCNCC3)nc3ccccc3c12 | 73.7% | 2.82% (active) | -39.8% (active) | -20.6% (active) | 7.91% (active) | -6.49% (active) | 
Cc1cccc(NC(=O)c2sc3nc4c(cc3c2N)CCCC4)c1C | 37.5% | -40.6% (active) | 23.7% | 17.1% | 14.8% | 22.8% | 
CCOc1cccc(/C=N\Nc2nc(=O)cc(C(=O)OC)s2)c1O | 85.4% | 91.6% | 79.3% | 8.66% (active) | 22% | 78% | 
Brc1ccc(Oc2ccc(Nc3ncnc4onc(-c5ccccc5)c34)cc2)cc1 | 102% | 99.9% | 100% | 86.1% | 97.5% | 95.5% | 
CCCN1C(=O)N(CCC)C2C1NN=c1s/c(=C3\C(=O)N(C(C)C)c4ccccc43)c(=O)n12 (centres undefined) | 47.7% | -7.13% (active) | 35.9% | 15.4% | 20% | 65.3% | 
CCN(CCO)CCNc1ccc(C)c2sc3cc(Cl)ccc3c(=O)c12 | 69.6% | -68.6% (active) | -85% (active) | -83.1% (active) | -66.1% (active) | -96.8% (active) | 
COc1ccc(-c2cn[nH]c2-c2ccc(OC)c(O)c2)cc1 | 74.1% | 3.35% (active) | 38% | 35.4% | 61.4% | 85.8% | 
CCN1C(=O)N(CC)C2C1NC(=S)N2/N=C/C=C/c1ccccc1OC (centres undefined) | -5.67% (active) | -20.9% (active) | 23.6% | 17.8% | 2.3% (active) | 12.4% | 15.6
Cc1sc2ncnc(Sc3nc4ccccc4[nH]3)c2c1C | 47.2% | -92.9% (active) | -78.2% (active) | -70.2% (active) | -71.2% (active) | -91.4% (active) | 
CN(C)c1ccc(N=Cc2ccc(N3CCOCC3)cc2)cc1 | 95.1% | 74.1% | 44.2% | 39% | 67.6% | 54.2% | 
CCn1c(-c2nonc2Nc2ccc(OC)cc2)nc2ccccc21 | 103% | 96.8% | 104% | 110% | 97.4% | 111% | 
Cc1ccc(C(=O)c2oc3ccc4c(C)cc(=O)oc4c3c2C)cc1 | 40.8% | 29.7% | 23.2% | 9.99% (active) | 21.7% |  | 
O=C(Nc1ccc(C23CC4CC(CC(c5ccccc5)(C4)C2)C3)cc1)c1cccs1 | 68.9% | 44.9% | 82% | 67.3% | 60.4% | 74.8% | 

SMILES | growth [1] | growth [2] | growth [3] | growth [4] | growth [5] | growth [6] | growth [7] [%]
O=C(/C=C/c1ccc(Cl)cc1)c1ccc(Nc2nc(NCCO)nc(N3CCOCC3)n2)cc1 | 85% | 77.9% | 50.4% | 9.73% (active) | 18.6% | 99% | 
NS(=O)(=O)c1ccc(CCN=C=S)cc1 | 63.8% | 27.9% | -22.9% (active) | 2.99% (active) | 0.727% (active) | 81.1% | 
Cc1[nH]c2ccccc2c(=O)c1CC=C(Cl)Cl | 135% | 47.5% | 10.5% | -88.7% (active) | -65.6% (active) | 59.3% | 
CCCCC1COc2cccc3c2N1C=C/C3=C\C(=O)N(C)c1ccccc1 (centres undefined) | 50.8% | 69% | 73.4% | 66.7% | 36.1% | 71.1% | 
O=C(c1nc2ccccc2[nH]1)C1C(c2ccc(F)cc2)C2CC3CCCCC3N2[C@@]12C(=O)Nc1ccc(Cl)cc12 (some centres undefined) | 77.4% | 42.4% | 41% | 21.4% | 28% | 43% | 
O=C1OC(c2ccccc2)(c2ccccc2)c2ccsc21 | 104% | 108% | 97.4% | 104% | 103% |  | 
COc1ccc(CN2CCCC(C(=O)c3ccc(C(F)(F)F)cc3)C2)c(O)c1 (centres undefined) | 25.7% | -48.9% (active) | 13.4% | 10.9% | 15.9% | 31.8% | 
Nc1nc(Nc2cccc(F)c2)nc2ccccc12 | 75.7% | 18.6% | 35.1% | 41.5% | 23.1% | -59.9% (active) | 
CN1C(=O)N(C)C2C1NN=c1s/c(=C\c3c[nH]c4ccccc34)c(=O)n12 (centres undefined) | 12.3% | 102% | 28.6% | 16% | 5.95% (active) | 27.3% | 
O=C(O)CCCN1C(=O)C2C3CCC(C3)C2C1=O (centres undefined) | 107% | 99.7% | 112% | 109% | 108% | 106% | 
Clc1ncccc1Nc1ccc2nnc(-c3ccncc3)n2n1 | 108% | 102% | 103% | 94.2% | 101% | 95.7% | 
CCN1C(=O)N(CC)C2C1NN=c1s/c(=C3\C(=O)N(C(C)C)c4ccccc43)c(=O)n12 (centres undefined) | 6.02% (active) | -12.1% (active) | 27.1% | 20.5% | 10.1% |  | 
CCOC(=O)c1cc2c(n1Cc1cccc(OC)c1)-c1oncc1CCC2 | 42.4% | -13.4% (active) | 23.6% | 14.1% | 25.2% | 51.6% | 
O=C(Nc1ccc(F)c(Cl)c1)Nc1ccc(Cl)c(Cl)c1 | 64% | -7.47% (active) | 35% | 55.1% | 50.6% | 94.6% | 
COC(=O)/C(=C\c1c(C)[nH]c2ccccc12)S(=O)(=O)c1ccccc1 | 29.8% | 13.9% | 30.4% | 6.71% (active) | 29.5% | 5.21% (active) | 
O=c1c(-c2nc3ccccc3[nH]2)cc2ccccc2n1Cc1cn(Cc2ccc(N3CCOCC3)cc2)nn1 | 45.9% | 76.6% | 70.7% | 56.8% | 83.6% | 93.2% | 
CCn1c(Cc2ccccc2Nc2c(Cl)cccc2Cl)nnc1SCC(=O)NN1C(=O)/C(=C/c2cccc(OC)c2OC)SC1=S | 109% | 103% | 106% | 99.1% | 109% | 115% | 
O=C(Nc1nc2c(s1)CCc1c-2c(Br)n(Cc2ccccc2)c1Br)c1ccccc1 | 52.8% | 56.1% | 69.2% | 51.5% | 69.9% |  | 
